Data on six compounds can be found in PubChem BioAssay (EPA / NIEHS).

Active and inactive are the calls of the source. Rule for the calls: active = hit-call score of the fitted dose curve at least 0.9, where 1 is the maximum; inactive = score below 0.9.

What all share (settings): mRNA level, 48 h; actives raise or lower the signal
Read-out in assay [1]: Apoptosis regulator Bcl-2 (Homo sapiens) (UniProt P10415)
The assay is described as follows: LTEA_HepaRG_BCL2: Life Technologies and Expression Analysis (LTEA) Assay for Bcl-2 gene using HepaRG (AID 2283475). In short, it runs like this:
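Differentiated human HepaRG cells in serum-free induction medium exposed 48 h, in duplicate, to 8-point half-log series from 100 uM in 0.5% DMSO. BCL2 mRNA by qRT-PCR (TaqMan/Fluidigm), normalized to ACTB, GAPDH, POLR2A; bidirectional fit against DMSO.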

Read-out in a further assay: Caspase-3 (Homo sapiens) (UniProt P42574)
The assay is described as follows: LTEA_HepaRG_CASP3: Life Technologies and Expression Analysis (LTEA) Assay for cysteine-aspartic acid protease (CASP3) using HepaRG (AID 2283477). In short, it runs like this: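 In HepaRG liver cells dosed for 48 h at up to 100 uM (eight-point, duplicate), CASP3 expression changes are scored by qRT-PCR. Activity is fitted in both directions with 0.5% DMSO as baseline.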

Read-out in assay [2]: Cytochrome P450 (CYP24A1), CYP24A1 (gene 1591)
The assay is described as follows: LTEA_HepaRG_CYP24A1: Life Technologies and Expression Analysis (LTEA) Assay for Cytochrome P450 (CYP24A1) using HepaRG (AID 2283478). In short, it runs like this:
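Human liver HepaRG cultures receive each chemical for 48 h across an eight-point half-log series topping at 100 uM in 0.5% DMSO. Induction or suppression of CYP24A1 mRNA is scored relative to vehicle after housekeeping-gene normalization.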

Read-out in assay [3]: Cytochrome P450 (CYP1A2), CYP1A2 (gene 1544)
The assay is described as follows: LTEA_HepaRG_CYP1A2: Life Technologies and Expression Analysis (LTEA) Assay for Cytochrome P450 (CYP1A2) using HepaRG (AID 2283479). In short, it runs like this: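 Assesses CYP1A2 mRNA in human HepaRG liver cells after 48 h chemical exposure at up to 100 uM. Values come from qRT-PCR with bidirectional curve fitting relative to DMSO.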

Read-out in assay [4]: cysteine-aspartic acid protease (CASP8), CASP8 (gene 841)
The assay is described as follows: LTEA_HepaRG_CASP8: Life Technologies and Expression Analysis (LTEA) Assay for cysteine-aspartic acid protease (CASP8) using HepaRG (AID 2283480). In short, it runs like this: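 HepaRG, 48 h exposure, duplicate wells; 8 conc, half-log from 100 uM, 0.5% DMSO. Serum-free induction medium. CASP8 mRNA by TaqMan qRT-PCR, norm. ACTB/GAPDH/POLR2A; gain/loss fitted vs DMSO.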

Read-out in assay [5]: Cytochrome P450 (CYP2B6), CYP2B6 (gene 1555)
The assay is described as follows: LTEA_HepaRG_CYP2B6: Life Technologies and Expression Analysis (LTEA) Assay for Cytochrome P450 (CYP2B6) using HepaRG (AID 2283481). The method in brief:
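Using 48 h treatment of HepaRG cells in serum-free induction medium, concentrations spanned half-log steps from 100 uM in 0.5% DMSO vehicle. CYP2B6 mRNA induction or loss is scored by qRT-PCR against DMSO.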

Read-out in assay [6]: Cytochrome P450 2C19 (Homo sapiens) (UniProt P33261)
The assay is described as follows: LTEA_HepaRG_CYP2C19: Life Technologies and Expression Analysis (LTEA) Assay for CYP2C19 using HepaRG (AID 2283482). In short, it runs like this:
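Human HepaRG liver cells received test chemicals for 48 h (highest 100 uM, half-log dilutions in 0.5% DMSO). CYP2C19 mRNA induction or loss is read by multiplexed qRT-PCR and fitted in both directions versus vehicle.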

Read-out in another assay: CYP2C8 (gene 1558)
The assay is described as follows: LTEA_HepaRG_CYP2C8: Life Technologies and Expression Analysis (LTEA) Assay for CYP2C8 using HepaRG (AID 2283483). The method in brief:
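CYP2C8 mRNA induction or loss, by qRT-PCR normalized to ACTB/GAPDH/POLR2A, is read in HepaRG cells after 48 h treatment. Concentrations run from 100 uM down in half-log dilutions, with 0.5% DMSO as vehicle and baseline.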

Read-out in another assay: CYP2C9 (gene 1559)
The assay is described as follows: LTEA_HepaRG_CYP2C9: Life Technologies and Expression Analysis (LTEA) Assay for CYP2C9 using HepaRG (AID 2283484). The method in brief:
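Cells plated 48 h, switched to serum-free induction medium, then treated in duplicate for 48 h at eight concentrations (max 100 uM, 0.5% DMSO). RNA then analysed by qRT-PCR for CYP2C9; curves fitted in both directions relative to DMSO.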

Read-out in the next assay: CYP2E1 (gene 1571)
The assay is described as follows: LTEA_HepaRG_CYP2E1: Life Technologies and Expression Analysis (LTEA) Assay for CYP2E1 using HepaRG (AID 2283485). The method in brief: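 HepaRG cells, plated 48 h, then exposed 48 h in serum-free induction medium to eight half-log concentrations from 100 uM in 0.5% DMSO, duplicate. CYP2E1 mRNA by qRT-PCR, normalized to ACTB/GAPDH/POLR2A; bidirectional fit versus DMSO.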

Read-out in another assay: CYP4A11 (gene 1579)
The assay is described as follows: LTEA_HepaRG_CYP4A11: Life Technologies and Expression Analysis (LTEA) Assay for CYP4A11 using HepaRG (AID 2283486). The method in brief:
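Readout is CYP4A11 mRNA induction or suppression (qRT-PCR, ACTB/GAPDH/POLR2A normalization) in human HepaRG cells after 48 h chemical treatment, concentrations to 100 uM in 0.5% DMSO, fitted bidirectionally against vehicle.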

Read-out in assay [7]: Cytochrome P450 3A4 (Homo sapiens) (UniProt P08684)
The assay is described as follows: LTEA_HepaRG_CYP3A4: Life Technologies and Expression Analysis (LTEA) Assay for CYP3A4 using HepaRG (AID 2283487). The method in brief: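 CYP3A4 transcript measured by TaqMan qRT-PCR and normalized to three housekeeping genes after 48 h chemical exposure of human HepaRG cells. Top concentration 100 uM, half-log steps, 0.5% DMSO vehicle; gain or loss fitted against DMSO baseline.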

Read-out in assay [8]: DNA damage-inducible transcript 3 (DDIT3), DDIT3 (gene 1649)
The assay is described as follows: LTEA_HepaRG_DDIT3: Life Technologies and Expression Analysis (LTEA) Assay for DNA damage-inducible transcript 3 (DDIT3) using HepaRG (AID 2283488). The method in brief:
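HepaRG cells, 48 h after plating, exposed 48 h in serum-free induction medium to 8 half-log concentrations up to 100 uM in 0.5% DMSO, in duplicate. DDIT3 mRNA measured by TaqMan qRT-PCR, normalized to ACTB, GAPDH and POLR2A. Fitted bidirectionally against DMSO.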

Read-out in assay [9]: Pro-epidermal growth factor (Homo sapiens) (UniProt P01133)
The assay is described as follows: LTEA_HepaRG_EGF: Life Technologies and Expression Analysis (LTEA) Assay for Epidermal growth factor (EGF) using HepaRG (AID 2283489). The method in brief:
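EGF expression changes in human HepaRG cells are scored by bidirectional fitting relative to 0.5% DMSO controls. Chemicals are tested at eight half-log concentrations up to 100 uM for 48 h in serum-free induction medium.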

Read-out in assay [10]: Early growth response protein 1 (EGR1) transcription factor, EGR1 (gene 1958)
The assay is described as follows: LTEA_HepaRG_EGR1: Life Technologies and Expression Analysis (LTEA) Assay for Early growth response protein 1 (EGR1) transcription factor using HepaRG (AID 2283490). In short, it runs like this:
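Read-out is EGR1 mRNA level by qRT-PCR, normalized to three housekeeping genes and analysed for gain or loss of signal against 0.5% DMSO. Source cells: human HepaRG, treated 48 h at up to 100 uM in half-log dilutions.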

Read-out in assay [11]: Ezrin (EZR), EZR (gene 7430)
The assay is described as follows: LTEA_HepaRG_EZR: Life Technologies and Expression Analysis (LTEA) Assay for Ezrin (EZR) using HepaRG (AID 2283491). The method in brief:
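HepaRG, 48 h chemical exposure, 8-pt half-log series from 100 uM, 0.5% DMSO vehicle, duplicates. Read-out: EZR mRNA by TaqMan qRT-PCR (Fluidigm array), housekeeping-normalized; bidirectional curve fit vs DMSO baseline.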

Read-out in another assay: CYP3A5 (gene 1577)
The assay is described as follows: LTEA_HepaRG_CYP3A5: Life Technologies and Expression Analysis (LTEA) Assay for CYP3A5 using HepaRG (AID 2283493). In short, it runs like this: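 HepaRG cells, plated 48 h then in serum-free induction medium, dosed in duplicate for 48 h with eight half-log concentrations up to 100 uM in 0.5% DMSO. Gene mRNA by Fluidigm TaqMan qRT-PCR, normalized to ACTB, GAPDH, POLR2A.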

Read-out in assay [12]: Fatty Acid-Binding Protein 1 (FABP1), FABP1 (gene 2168)
The assay is described as follows: LTEA_HepaRG_FABP1: Life Technologies and Expression Analysis (LTEA) Assay for Fatty Acid-Binding Protein 1 (FABP1) using HepaRG (AID 2283494). In short, it runs like this:
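HepaRG, 48 h post-plating switched to serum-free induction medium, then dosed 48 h (duplicate, 8 pts, ≤100 uM, 0.5% DMSO). RNA → Fluidigm TaqMan qRT-PCR, FABP1 normed to ACTB/GAPDH/POLR2A. Bidirectional curve fit vs DMSO.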

Chain of Caspase-3 (Homo sapiens) (P42574 whole entry, looked up): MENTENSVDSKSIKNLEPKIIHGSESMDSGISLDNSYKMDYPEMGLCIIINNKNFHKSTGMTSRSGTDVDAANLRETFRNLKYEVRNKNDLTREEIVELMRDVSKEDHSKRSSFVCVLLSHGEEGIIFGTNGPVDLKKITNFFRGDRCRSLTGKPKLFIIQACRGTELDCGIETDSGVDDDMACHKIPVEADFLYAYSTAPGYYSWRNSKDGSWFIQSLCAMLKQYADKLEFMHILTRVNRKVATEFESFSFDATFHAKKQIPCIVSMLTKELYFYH
Chain of Cytochrome P450 2C19 (Homo sapiens) (P33261 whole entry, looked up): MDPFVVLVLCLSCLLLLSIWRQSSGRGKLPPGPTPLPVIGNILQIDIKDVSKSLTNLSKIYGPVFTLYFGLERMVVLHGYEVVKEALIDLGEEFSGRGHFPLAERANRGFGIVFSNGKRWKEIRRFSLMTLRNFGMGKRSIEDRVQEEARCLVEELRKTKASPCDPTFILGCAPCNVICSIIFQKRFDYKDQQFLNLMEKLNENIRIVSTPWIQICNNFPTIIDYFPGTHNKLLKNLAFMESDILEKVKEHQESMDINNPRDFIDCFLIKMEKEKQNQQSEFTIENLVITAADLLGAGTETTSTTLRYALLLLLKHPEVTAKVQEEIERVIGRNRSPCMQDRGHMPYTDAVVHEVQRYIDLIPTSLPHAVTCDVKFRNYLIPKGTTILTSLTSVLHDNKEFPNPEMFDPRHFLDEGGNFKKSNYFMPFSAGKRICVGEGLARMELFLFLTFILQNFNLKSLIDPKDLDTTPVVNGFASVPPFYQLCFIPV
Chain of Apoptosis regulator Bcl-2 (Homo sapiens) (P10415 whole entry, looked up): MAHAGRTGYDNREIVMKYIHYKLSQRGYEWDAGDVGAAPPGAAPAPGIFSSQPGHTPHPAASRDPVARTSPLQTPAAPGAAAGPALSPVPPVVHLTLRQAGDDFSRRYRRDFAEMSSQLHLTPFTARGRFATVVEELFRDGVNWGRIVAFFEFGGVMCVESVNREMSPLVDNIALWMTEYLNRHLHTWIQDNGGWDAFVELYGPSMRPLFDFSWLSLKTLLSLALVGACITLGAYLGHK
Chain of Cytochrome P450 3A4 (Homo sapiens) (P08684 whole entry, looked up): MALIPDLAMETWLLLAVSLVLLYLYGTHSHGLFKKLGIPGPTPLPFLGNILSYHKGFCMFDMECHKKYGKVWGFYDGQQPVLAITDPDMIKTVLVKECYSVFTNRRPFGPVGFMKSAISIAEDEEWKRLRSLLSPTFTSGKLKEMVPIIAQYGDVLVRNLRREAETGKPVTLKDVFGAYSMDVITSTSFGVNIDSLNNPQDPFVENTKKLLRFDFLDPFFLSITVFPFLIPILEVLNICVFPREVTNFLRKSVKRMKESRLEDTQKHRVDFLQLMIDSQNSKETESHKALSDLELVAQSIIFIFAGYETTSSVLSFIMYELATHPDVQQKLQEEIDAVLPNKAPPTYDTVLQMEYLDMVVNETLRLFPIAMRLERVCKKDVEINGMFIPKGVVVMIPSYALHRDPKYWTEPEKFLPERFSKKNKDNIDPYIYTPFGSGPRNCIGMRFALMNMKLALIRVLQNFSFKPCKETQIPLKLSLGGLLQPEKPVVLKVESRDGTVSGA

As to `C[C@@H]1C[C@H]2[C@@H]3CCC4=CC(=O)C=C[C@]4(C)[C@@]3(F)[C@@H](O)C[C@]2(C)[C@@]1(O)C(=O)COP(=O)(O)O`, the call (in assay [1]; with Caspase-3 (Homo sapiens); in assay [2]; in [3]; in [4]; in [5]) was inactive. The outcome (in assay [6]; with CYP2C8 (gene 1558); in the assay with CYP2C9 (gene 1559); with CYP4A11 (gene 1579); in assay [8]; in [9]) was inactive. Moreover, the compound was classed as inactive (in [10]; in assay [11]; in the assay with CYP3A5 (gene 1577); in [12]). Besides, the AC50 (usually the concentration giving half of the maximal activity seen) was 25 µM (active) with CYP2E1 (gene 1571) and 9.66 µM (active) in [7].
With `CC(C)CCCCCCOC(=O)CCCCC(=O)OCCCCCCC(C)C`, the outcome (in [1]; with Caspase-3 (Homo sapiens); in assay [2]; in assay [4]; in assay [6]; with CYP2C8 (gene 1558)) was inactive. For the same compound, the call (with CYP2C9 (gene 1559); with CYP2E1 (gene 1571); with CYP4A11 (gene 1579); in assay [7]; in assay [8]; in assay [9]) was inactive. Further, the result (in assay [10]; in [11]; in the assay with CYP3A5 (gene 1577); in [12]) was inactive. Besides, the values for the AC50 in assay [3] and in assay [5] were 50 µM (active) and 31.8 µM (active), respectively.
On to `CCC(C)(C)C1CCC(O)CC1` (stereo unspecified), for which the result (in assay [1]; in the assay with Caspase-3 (Homo sapiens); in [2]; in [3]; in assay [4]; in assay [6]) was inactive. Besides, the result (in the assay with CYP2C8 (gene 1558); with CYP2C9 (gene 1559); in the assay with CYP2E1 (gene 1571); with CYP4A11 (gene 1579); in [7]; in assay [8]) was inactive. The call (in [9]; in assay [10]; in assay [11]; with CYP3A5 (gene 1577); in [12]) was inactive. Besides, the AC50 in assay [5] was 16 µM (active).
`Oc1cc2ccccc2c2ccccc12`: the compound was classed as inactive (in assay [1]; with Caspase-3 (Homo sapiens); in assay [2]; in assay [4]; in assay [5]; in assay [6]). Besides, the call (with CYP2C8 (gene 1558); in the assay with CYP2C9 (gene 1559); with CYP2E1 (gene 1571); with CYP4A11 (gene 1579); in assay [7]; in assay [8]) was inactive. The call (in assay [9]; in assay [10]; in assay [11]; with CYP3A5 (gene 1577); in assay [12]) was inactive. Moreover, in assay [3], the AC50 was 22.4 µM (active).
For the compound `CCC(=C(c1ccc(O)cc1)c1ccc(OCCN(C)C)cc1)c1ccccc1`, the result (in assay [1]; in assay [2]; in assay [3]; with CYP2C9 (gene 1559); in the assay with CYP2E1 (gene 1571); in assay [9]) was inactive. Also, the outcome in [11] and in [12] was inactive. Also, the AC50 is 89.8 µM (active) in the assay with Caspase-3 (Homo sapiens); 75.9 µM (active) in assay [4]; 3.08 µM (active) in assay [5]; 91.4 µM (active) in [6]; 2.39 µM (active) with CYP2C8 (gene 1558); 84.4 µM (active) with CYP4A11 (gene 1579). Besides, the AC50 in assay [7] was 2.51 µM (active); in assay [8], 72.8 µM (active); in [10], 76.5 µM (active); with CYP3A5 (gene 1577), 92.9 µM (active).
`NC(=O)N1C(=O)C(C(=O)c2cc(Cl)cs2)c2cc(F)c(Cl)cc21` (stereo unspecified): the half-maximal activity concentration (AC50) was 50 µM (active) in [1]; 19.1 µM (active) with Caspase-3 (Homo sapiens); 4.16 µM (active) in [3]; 19.2 µM (active) in assay [4]; 16.3 µM (active) in assay [5]; 22.4 µM (active) in [6]. For the same compound, the AC50 is 50 µM (active) with CYP2C8 (gene 1558); 22.4 µM (active) with CYP2C9 (gene 1559); 13.2 µM (active) with CYP2E1 (gene 1571); 24.6 µM (active) in [7]; 22.9 µM (active) in assay [8]; 50 µM (active) in [9]. Also, the results for the AC50 (in [10]; with CYP3A5 (gene 1577)) were 79.3 µM (active) and 13 µM (active), respectively. In addition, the call in assay [2] and in assay [11] was inactive.
